Source: PubChem BioAssay
MARV entry inh: inhibitors of Marburg virus binding or cell entry | Marburg virus pseudotyped entry inhibition, cell reporter | Potency, µM (top dose mostly 37.8 µM), hits mostly inhibitors | 300,000 tested, 1.8% active; calls by dose curve; tested in HEK293 cells
Lassa entry inh: Lassa virus entry inhibition. 300,000 tested, 1.2% active. AID 540256. Potency, µM (highest dose often 37.9 µM), usual class: inhibitors. Lassa virus pseudotype entry inhibition, cell reporter; calls by dose curve; tested in HEK293 cells; note: nearly all actives have a fitted effect of over 50% in size
Shiga toxin inh: blocks Shiga toxin action in Vero cells | Vero cells, Shiga toxin protein synthesis inhibition reporter | inhibition, % at 38.7 µM | 290,000 tested, 9.2% active | AID 2315; in the data active = inhibition mostly above about 28%, no sharp cut-off; inactive = mostly below about 43%
Cycloheximide cs: counter-screen hit for Shiga toxin inhibitors, cycloheximide | cell reporter, cycloheximide protein synthesis inhibition counterscreen | 300,000 tested, 12% active | max response, % | AID 2314; in the data active = max response mostly above about 13%, no sharp cut-off; inactive = mostly below about 14%; note: read at 38.3 µM for the half of the compounds with a filed dose
Hits are given with their value; – = inactive; ? = inconclusive; · = no result given; + = active, no number; ! = not confirmed by another sample. Most compounds without a hit are left out; they make up all but 12% or so of the library.

SMILES	MARV entry inh	Lassa entry inh	Shiga toxin inh	Cycloheximide cs
CC(=O)Nc1cccc(NC(=O)c2ccc(Br)cc2)c1	–	–	–	27
C[C@]12CC[C@H]3C(=CCc4cc(O)ccc43)[C@@H]1CCC2=O	–	–	–	15.5
O=C(NCc1ccccc1)c1ccc(Br)o1	–	–	–	–
Cc1c(O)c2ccccc2oc1=O	–	–	–	–
O=Cc1ccc(N2CCCCC2)cc1	–	–	–	–
COc1ccc(-c2c3c(=O)n(C)c(=O)n(C)c3c3n2-c2ccccc2NC3c2ccc(OC)cc2)cc1 (centres undefined)	–	–	·	·
Cc1ccc2oc(C(=O)N(C)Cc3cnccn3)c(C)c2c1	–	–	120	35
CN(C)c1ccc(C(=O)NCc2ccc3c(c2)OCO3)cc1	?	–	–	–
C/C(=C\C(=O)c1ccccc1)Nc1ccc(O)cc1	?	?	173.7	89.1
O=C(COC(=O)CNS(=O)(=O)c1c(Cl)cccc1Cl)Nc1ccccc1Sc1ccccc1	–	–	–	–
C=CCn1c(C)cc(C(=O)CSc2nc3ccccc3o2)c1C	13µM	–	110.4	62.0
COc1ccc(Cn2c(-c3ccc(Br)cc3)c[n+]3ccccc23)cc1	·	·	48.6	56.6
Nc1nonc1-c1noc(N2CCCCC2)n1	?	–	80	30
COc1ccc2c(c1)CC/C(=C\c1ccc(C)o1)C2=O	·	·	91	56
COc1ccc2cc(/C(C)=N/NC(=O)C3CC3)ccc2c1	–	?	48	26
CC(C)(C)c1ccc(NC(=O)C2CCCN(c3cnccn3)C2)cc1 (centres undefined)	–	–	–	16
COC(=O)c1ccc(-n2c(C)cc(C(=O)CSc3cccc[n+]3[O-])c2C)cc1	·	·	–	–
Cc1ccc(C)c(NC(=O)Cn2c(=O)n(CC(=O)NCCc3ccccc3)c(=O)c3ccccc32)c1	–	–	·	·
COCc1ccc(C(=O)NC(C)c2cnn(-c3ccccc3C)c2C)o1 (centres undefined)	–	–	–	–
O=C(OCC(=O)N1CCc2ccccc21)c1cccnc1	?	–	45.1	33.1
Cc1cc(NC(=O)C2CC2)ncc1NC(=O)c1ccccn1	–	–	71	40
COc1ccc(C(=O)Nc2cccc(OC)c2)cc1	?	?	91	58
CCNC(=O)CC1C(=O)N(c2ccccc2)C(=O)N1Cc1ccc(OC)cc1 (centres undefined)	?	–	–	13
c1ccc(Oc2cccc3cccnc23)nc1	–	–	–	–
O=C(CNC(=O)OCc1ccccc1)Nc1ccc(Br)cc1C(=O)c1ccccc1Cl	?	–	–	–
SMILES	MARV entry inh	Lassa entry inh	Shiga toxin inh	Cycloheximide cs
Cc1cc(C(=O)c2ccccc2)nc2ccccc12	–	–	–	–
COc1ccc(NC(=O)CSc2nnnn2C2CC3C=CC2C3)cc1 (centres undefined)	·	·	–	19.7
O=C(Nc1ccccc1)N(Cc1c[nH]c2ccccc12)C1CCCCCC1	–	–	·	·
O=C(Cn1ccc([N+](=O)[O-])n1)NCc1ccccc1	?	–	·	·
CCOC(=O)c1sc(NC(=O)CSc2ncccn2)nc1C	?	?	41.3	–
CCCCC#Cc1ccc2c(c1)COc1c3ccccc3nn1-2	·	·	56	37
COc1ccccc1-c1c(C)nn2c(N)c(-c3ccccc3)cnc12	?	–	67	39
CC(=O)C1=C(O)C(=O)N(CCCn2ccnc2)C1c1ccc(C)cc1 (centres undefined)	–	–	–	–
CCc1ccc(C(=O)COC(=O)C(CCSC)NC(=O)c2ccccc2)cc1 (centres undefined)	–	–	+	22
CCOc1ccc(CCNC(=O)c2ccc3nc(N4CCC(C)CC4)sc3c2)cc1OCC	–	–	·	·
Cn1ccnc1SCC(=O)c1cccc(C(F)(F)F)c1	–	–	72	26
Brc1ccc(-c2csc(/N=C/N3CCCC3)n2)cc1	8.9µM	?	67	68
CC1(C)Cc2c(cnn2-c2cccc(F)c2)C(NC(=O)CN2CCCC2=O)C1 (centres undefined)	·	·	11.2	11.2
CCCc1cc(C(=O)Nc2cc(C)on2)no1	·	·	–	13
COc1ccc(-c2nc3sc(CCNC(=O)Cc4ccc(F)cc4)c(C)n3n2)cc1	·	–	·	·
Cc1ccc(C(=O)N/N=C/c2cn(Cc3ccccc3)c3ccccc23)cn1	·	·	–	20
Cn1c(O)c(/C=N/N2CCOCC2)c(=O)n(-c2ccccc2)c1=S	–	–	–	–
FC(F)(F)Oc1ccccc1-c1nnc(-c2cccc(C(F)(F)F)c2)o1	–	–	–	–
O=C(N/N=C/C(Br)=C/c1ccccc1)c1ccccc1[N+](=O)[O-]	·	·	–	8.7
COC(=O)CC1=C(C(=O)OC)[C@H](c2cccc(OCC(N)=O)c2)C(C#N)=C(N)O1	–	·	·	·
Cc1ccc(-n2c(/C=C\c3ccc(F)c(F)c3)nc3ccccc3c2=O)c(C)c1	·	–	·	·
Cc1ccc(C(=O)N/N=c2\oc3ccccc3cc2C(N)=O)cc1	·	·	–	–
O=C(Cc1ccccc1)Nc1ccccc1Sc1ccccc1	–	–	–	–
NS(=O)(=O)c1ccc(CCNc2nc(CN3CCCCC3)nc3sc4c(c23)CCC4)cc1	21µM	–	–	–
COc1ccc(N=C2NC(=O)/C(=C\c3ccco3)S2)cc1	–	?	66.4	23.2
SMILES	MARV entry inh	Lassa entry inh	Shiga toxin inh	Cycloheximide cs
COc1ccc(NC(=O)c2c(C(=O)Nc3ccccc3)sc3nc(C)cc(=O)n23)cc1	?	–	·	·
CCOC(=O)c1c(C)[nH]c(C(=O)OCC(=O)Nc2ccc(Cl)cn2)c1C	–	–	·	·
COc1cccc(NC(=O)CNC(=O)c2ccccc2)c1	–	–	77	27
COc1ccc(-c2noc(C3CCCN(C(=O)Nc4ccccc4)C3)n2)cc1 (centres undefined)	·	·	–	–
COCc1nnc(NC(=O)c2cccc(NC(=O)C(C)C)c2)s1	–	–	26.7	14.0
O=C(Nc1ccsc1C(=O)O)c1cccc(C(F)(F)F)c1	·	·	77	61
CCCCCCCCCCCCCCOS(=O)(=O)O	·	·	–	–
COc1cccc(CNC(=O)C2CCN(S(=O)(=O)c3ccc4c(c3)CC(C)N4C(C)=O)CC2)c1 (centres undefined)	·	·	–	–
O=C(CCCC(=O)N(c1ccc2c(c1)OCCO2)C(C(=O)NC1CCCCC1)c1ccc(Cl)cc1)Nc1ccccn1 (centres undefined)	?	?	33	24
Cc1ccccc1C(OCCN(C)C)c1ccccc1 (centres undefined)	12.6µM!	?	–	–
COc1ccccc1C(CNC(=O)c1cccc(S(=O)(=O)Nc2ccc(C)cc2)c1)N(C)C (centres undefined)	?	–	–	–
O=C(Nc1n[nH]c2cc(-c3cc(F)ccc3F)ccc12)C1CC1	·	25µM	·	·
CCOc1ccc(CN(C)C(=O)NNC(=O)c2ccc(C)cc2)cc1OC	–	–	–	–
Cc1ccc(OC(C)C(=O)Nc2ccc3c(c2)n(C)c(=O)n3C)c(C)c1 (centres undefined)	·	·	–	–
Cc1ccc2cccc(OCc3ccc(Br)cc3)c2n1	–	–	–	–
Cc1ccc(NC(=O)CCCc2ccccc2)nc1	?	?	89	44
COc1ccc(/C=C/C(=O)c2cc(Cl)ccc2O)c(OC)c1	–	–	49.5	24.6
Cc1ccc(NC(=O)C2CCCO2)cc1[N+](=O)[O-] (centres undefined)	?	–	–	28
CCN(CC)S(=O)(=O)c1cc(NC(=O)C2CCN(c3ncnc4sc(C)c(C)c34)CC2)ccc1Cl	3.5µM	?	·	·
